Growth data for eight molecules are collected here from PubChem BioAssay (NCI).

This is part of a sample that, as a whole, favours compounds with a hit. Of some 83,000 tested, about 20% had one in any assay.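 48-hour exposure, single concentration, 96-well plates; percent growth endpoint where 0 means no net growth. Active: below 10.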 Unmarked numbers belong to inactive results. Active and inactive are the calls of the source.

Common to all, as to assay: NCI-60 one-dose screen, 48 h (100 = growth as untreated, 0 = no growth, -100 = all killed)
In one experiment the test system is DU-145 prostate. Conditions: 10 µM unless noted.
The test system of another experiment is K-562 leukemia. Conditions: 10 µM unless noted.
In another experiment the test system is MALME-3M melanoma. Conditions: 10 µM unless noted.
The subject of the next experiment is MDA-MB-231 breast. Conditions: 10 µM unless noted.
Another experiment deals with RXF 393 renal. Conditions: 10 µM unless noted.
Another experiment deals with SF-268 CNS. Particulars: 10 µM unless noted.
In a further experiment the test system is SF-295 CNS. Particulars: 10 µM unless noted.
The next experiment concerns SF-539 CNS. Conditions: 10 µM unless noted.
In the next experiment the test system is UACC-257 melanoma. Conditions: 10 µM unless noted.
Another experiment deals with M14 melanoma. Conditions: 10 µM unless noted.
A further experiment deals with HCT-15 colon. Conditions: 10 µM unless noted.
For the next experiment, the system named is HT29 colon. Particulars: 10 µM unless noted.
A further experiment relates to SNB-75 CNS. Particulars: 10 µM unless noted.
Another experiment concerns SNB-19 CNS. Conditions: 10 µM unless noted.
The subject of the next experiment is PC-3 prostate. Particulars: 10 µM unless noted.
The test system of a further experiment is UACC-62 melanoma. Particulars: 10 µM unless noted.
In a further experiment the test system is LOX IMVI melanoma. Conditions: 10 µM.
Another experiment concerns SK-MEL-28 melanoma. Particulars: 10 µM unless noted.
The next experiment relates to U251 CNS. Particulars: 10 µM unless noted.
Another experiment concerns SK-MEL-5 melanoma. Conditions: 10 µM unless noted.

With `CCN(CC)CCNC(Cc1ccccc1)c1ccc(OCc2ccccc2)cc1` (stereo not drawn), the growth in the experiment on DU-145 prostate is 98.5%; in the experiment on K-562 leukemia, 14.9%; in the experiment with MALME-3M melanoma, 88.6%; in the experiment on MDA-MB-231 breast, 50%; in the experiment with RXF 393 renal, 63.4%; in the experiment with SF-268 CNS, 84.5%. The growth in the experiment on SF-295 CNS was 74.5%; in the experiment with SF-539 CNS, 57%; in the experiment on UACC-257 melanoma, -40.7% (active); in the experiment on M14 melanoma it was -29.6% (active); in the experiment with HCT-15 colon, 30.4%; with HT29 colon it was 15.4%. Besides, the growth in the experiment on SNB-75 CNS was 71.4%; in the experiment with SNB-19 CNS it was 89.3%; in the experiment with PC-3 prostate it was 56.8%; in the experiment with UACC-62 melanoma it was -50.8% (active); with LOX IMVI melanoma, 58.6%; with SK-MEL-28 melanoma it was 62.5%.

On to `COc1cc(/C=C/c2ccnc3ccccc23)cc(OC)c1OC`, for which the growth was 64.4% in the experiment on DU-145 prostate; 8.29% (active) with K-562 leukemia; 40.3% with MALME-3M melanoma; 47.1% in the experiment with MDA-MB-231 breast; 22.1% in the experiment with RXF 393 renal; 48.2% with SF-268 CNS. Further, the growth in the experiment on SF-295 CNS is 32.4%; in the experiment with SF-539 CNS it was 46.1%; in the experiment with UACC-257 melanoma, 58.7%; with M14 melanoma, 13.3%; in the experiment on HCT-15 colon it was 32.5%; with HT29 colon, 11.8%. Also, the growth with SNB-75 CNS is -3.85% (active); in the experiment on U251 CNS it was 33.2%; in the experiment with PC-3 prostate, 56.1%; in the experiment with SK-MEL-5 melanoma, 3.09% (active); in the experiment on UACC-62 melanoma, 38.2%; in the experiment on LOX IMVI melanoma, 26.1%. In addition, in the experiment on SK-MEL-28 melanoma, the growth was 34%.

Regarding `O=C(c1ccccc1)C(Br)C(Br)c1ccccc1` (stereo not drawn), the growth was 94.7% in the experiment with DU-145 prostate; 6.6% (active) in the experiment on K-562 leukemia; -3.62% (active) in the experiment on MALME-3M melanoma; 112% with MDA-MB-231 breast; 33.6% with RXF 393 renal; 102% in the experiment with SF-268 CNS. Also, the growth in the experiment on SF-295 CNS is 82.4%; in the experiment with SF-539 CNS, 108%; in the experiment with UACC-257 melanoma it was 17.3%; with M14 melanoma, 2.17% (active); with HCT-15 colon it was 86%; in the experiment on HT29 colon it was -52.9% (active). The growth with SNB-75 CNS is 96.9%; in the experiment on SNB-19 CNS it was 102%; in the experiment with PC-3 prostate, 55.3%; in the experiment on SK-MEL-5 melanoma, 107%; in the experiment on UACC-62 melanoma it was 108%; in the experiment with LOX IMVI melanoma, -55.3% (active). For the same molecule, the growth with SK-MEL-28 melanoma is 111%.

Turning to `O=[N+]([O-])c1ccc([I+]c2ccccc2)cc1`, the growth with DU-145 prostate is -10.5% (active); in the experiment on K-562 leukemia it was 9.29% (active); with MALME-3M melanoma it was -0.265% (active); in the experiment with MDA-MB-231 breast it was 35.4%; in the experiment with RXF 393 renal it was 57.8%; with SF-268 CNS, -69.7% (active). Further, the growth in the experiment on SF-295 CNS was 77.9%; with SF-539 CNS, 1.87% (active); in the experiment with UACC-257 melanoma, 29.7%; in the experiment on M14 melanoma, -36.6% (active); in the experiment with HCT-15 colon it was 62.1%; in the experiment with HT29 colon, -55.8% (active). The growth in the experiment with SNB-19 CNS is -70.9% (active); in the experiment with U251 CNS it was -97.1% (active); in the experiment with PC-3 prostate it was 62.3%; with SK-MEL-5 melanoma it was -29.5% (active); with UACC-62 melanoma, -17.6% (active); in the experiment with LOX IMVI melanoma, -81.9% (active). In the experiment with SK-MEL-28 melanoma, the growth is -76.8% (active).

Turning to `O=[N+]([O-])c1ccc2c(c1)Cc1ccccc1-2`, the growth in the experiment on DU-145 prostate was 97.7%; in the experiment with K-562 leukemia, 94.5%; in the experiment with MALME-3M melanoma it was 95.7%; in the experiment on MDA-MB-231 breast, 102%; in the experiment on RXF 393 renal, 109%; in the experiment with SF-268 CNS it was 95.9%. Also, the growth was 100% with SF-295 CNS; 100% with SF-539 CNS; 97.2% in the experiment with UACC-257 melanoma; 106% in the experiment on M14 melanoma; 91% with HCT-15 colon; 88.9% in the experiment with SNB-75 CNS. Further, the growth was 94.9% in the experiment with SNB-19 CNS; 90.9% with U251 CNS; 96.7% in the experiment on PC-3 prostate; 97.7% in the experiment on SK-MEL-5 melanoma; 91.6% in the experiment with UACC-62 melanoma; 100% with LOX IMVI melanoma. Also, in the experiment with SK-MEL-28 melanoma, the growth is 110%.

As for `CC(=O)c1c(O)c(C)c(O)c2c1OC1=CC(=O)C(C(C)=O)C(=O)C12C` (stereo not drawn), the growth in the experiment with DU-145 prostate was 107%; in the experiment on K-562 leukemia it was 68.9%; in the experiment on MALME-3M melanoma it was 79.4%; in the experiment on MDA-MB-231 breast, 96.3%; with RXF 393 renal, 105%; with SF-268 CNS, 88.9%. Further, the growth with SF-295 CNS is 16.7%; in the experiment on SF-539 CNS it was 98%; with UACC-257 melanoma, 97.8%; in the experiment on M14 melanoma, 67.6%; with HCT-15 colon, 84.4%; in the experiment with SNB-19 CNS, 96.9%. Also, the growth in the experiment on U251 CNS was 74.9%; in the experiment with PC-3 prostate, 45.3%; in the experiment with SK-MEL-5 melanoma, 90.9%; in the experiment on UACC-62 melanoma it was 62.8%; in the experiment on SK-MEL-28 melanoma, 84.4%.

For the molecule `O=C(CBr)c1ccc(OC(=O)c2ccccc2)cc1`, the growth in the experiment on DU-145 prostate was 114%; in the experiment on K-562 leukemia it was 89%; in the experiment on MALME-3M melanoma, 125%; in the experiment on MDA-MB-231 breast, 107%; with RXF 393 renal, 119%; with SF-268 CNS, 102%. The growth is 112% with SF-295 CNS; 102% in the experiment on SF-539 CNS; 87.9% in the experiment with UACC-257 melanoma; 87.4% in the experiment on M14 melanoma; 101% with HCT-15 colon; 115% with HT29 colon. For the same molecule, the growth in the experiment on SNB-75 CNS was 96.5%; in the experiment with SNB-19 CNS it was 112%; with PC-3 prostate, 101%; in the experiment with SK-MEL-5 melanoma it was 107%; in the experiment on UACC-62 melanoma, 107%; in the experiment on LOX IMVI melanoma, 73.3%. In the experiment with SK-MEL-28 melanoma, the growth was 112%.

Take `CCN(CC)CC(O)CNc1ccc(NCC2CO2)c2c1C(=O)c1ccccc1C2=O` (stereo not drawn): the growth is -19.1% (active) in the experiment with DU-145 prostate; -25.6% (active) in the experiment on K-562 leukemia; -44.4% (active) in the experiment with MALME-3M melanoma; -2.98% (active) in the experiment on MDA-MB-231 breast; 4.29% (active) in the experiment on RXF 393 renal; -7.61% (active) in the experiment with SF-268 CNS. For the same molecule, the growth in the experiment on SF-295 CNS is 20.4%; in the experiment on SF-539 CNS it was -39.4% (active); in the experiment with UACC-257 melanoma, -2.17% (active); with M14 melanoma, -63.1% (active); in the experiment on HCT-15 colon, -38.1% (active); in the experiment on HT29 colon it was -42.9% (active). The growth in the experiment on SNB-75 CNS is -66% (active); with SNB-19 CNS it was 3.77% (active); in the experiment with PC-3 prostate, -28.4% (active); in the experiment on SK-MEL-5 melanoma, -89.8% (active); in the experiment on UACC-62 melanoma, -73.5% (active); in the experiment on LOX IMVI melanoma it was -54.1% (active).
